Paper PMC4336329 (PLoS ONE, 2015)
Out of some 310,000 compounds screened, about 14,000 (4.5%) showed an effect of 50% or more. The effect is printed as a negative number. The sample holds strong results, similar compounds and a random draw of the others, so the mix is not that of the screen.

What follows are molecules tested against human ether-à-go-go-related gene (hERG) potassium channel (human, UniProt Q12809) (assay: primary screen, population patch clamp on CHO cells stably expressing hERG; higher = less effect of the substance).
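Also: peak tail current of the secondary pulse compared with the same well before compound.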

human ether-à-go-go-related gene (hERG) potassium channel, sequence (Q12809 whole entry, looked up): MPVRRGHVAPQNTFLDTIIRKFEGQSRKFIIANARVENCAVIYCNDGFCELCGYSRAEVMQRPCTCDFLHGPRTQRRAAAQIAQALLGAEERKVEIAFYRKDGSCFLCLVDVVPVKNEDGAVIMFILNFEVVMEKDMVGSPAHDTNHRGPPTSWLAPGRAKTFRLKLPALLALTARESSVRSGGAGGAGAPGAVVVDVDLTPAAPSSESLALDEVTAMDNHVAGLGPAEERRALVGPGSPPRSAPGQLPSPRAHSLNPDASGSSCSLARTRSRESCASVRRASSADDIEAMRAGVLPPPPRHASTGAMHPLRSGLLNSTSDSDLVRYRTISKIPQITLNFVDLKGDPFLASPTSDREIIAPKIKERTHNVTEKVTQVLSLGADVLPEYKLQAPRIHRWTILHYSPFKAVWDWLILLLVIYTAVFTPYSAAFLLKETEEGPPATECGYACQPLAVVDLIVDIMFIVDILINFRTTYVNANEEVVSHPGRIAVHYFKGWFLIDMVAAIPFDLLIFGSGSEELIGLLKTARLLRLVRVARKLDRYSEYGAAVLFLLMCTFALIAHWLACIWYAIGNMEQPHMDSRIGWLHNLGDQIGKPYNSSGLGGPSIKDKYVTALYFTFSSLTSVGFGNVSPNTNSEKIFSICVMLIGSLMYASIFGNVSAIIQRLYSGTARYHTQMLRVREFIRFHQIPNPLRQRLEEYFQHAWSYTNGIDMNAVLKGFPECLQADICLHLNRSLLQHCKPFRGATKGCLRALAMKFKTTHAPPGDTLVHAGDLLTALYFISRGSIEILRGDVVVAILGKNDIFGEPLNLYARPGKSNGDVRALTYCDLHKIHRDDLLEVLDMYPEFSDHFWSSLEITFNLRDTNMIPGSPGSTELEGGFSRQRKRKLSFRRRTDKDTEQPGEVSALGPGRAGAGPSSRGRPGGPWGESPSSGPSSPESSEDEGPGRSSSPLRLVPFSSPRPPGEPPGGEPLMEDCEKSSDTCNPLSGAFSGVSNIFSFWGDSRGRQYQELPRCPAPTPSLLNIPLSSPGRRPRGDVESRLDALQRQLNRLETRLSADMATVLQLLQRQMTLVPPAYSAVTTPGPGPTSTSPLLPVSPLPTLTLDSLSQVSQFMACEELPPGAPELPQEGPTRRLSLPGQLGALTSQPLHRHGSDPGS

SMILES | hERG current change (%, negative = inhibition) at 10uM [%]
C=CCn1c(SCC(N)=O)nc2nc3c(cc2c1=O)COC(C)(C)C3 | 4.77
COc1cccc(CC(=O)N2CCN(c3ccccc3[N+](=O)[O-])CC2)c1 | -21
CC(C)(C)c1cc(C(c2cccnc2)N2CCN(CCO)CC2)cc(C(C)(C)C)c1O (centres unmarked) | -53.8
CCOC(=O)c1ccc(NC(=O)COc2ccccc2CNCCc2ccccc2)cc1.Cl | -79.3
COc1ccc(CN2CCCC(C(=O)Nc3cccc(-n4cccn4)c3)C2)cc1 (centres unmarked) | -58.9
O=C(COC(=O)c1cc[n+]([O-])cc1)Nc1ccc(Cl)cc1C(F)(F)F | 24.9
N#CCCN(Cc1ccccc1)S(=O)(=O)c1cccs1 | -16.5
COc1ccc(OCCOC(=O)c2ccc(F)c(S(=O)(=O)N3CCOCC3)c2)cc1 | -13.8
CCN(C(=O)COC(=O)c1ccco1)c1c(N)n(Cc2ccccc2)c(=O)[nH]c1=O | -0.805
COc1ccc(-n2c(SCC(=O)Nc3ccccc3)nnc2-c2ccoc2C)cc1 | -71.8
O=C1CC[C@H](O)CCN1[C@H](CSc1ccc(Br)cc1)Cc1ccccc1 | -24.3
Cc1ccc(CN2CC(C(=O)Nc3nnc(SCc4c(Cl)cccc4Cl)s3)CC2=O)cc1 (centres unmarked) | 14.1
COc1cc(CN2CCN(c3ccccc3F)CC2)cc(OC)c1O | -26.4
CNS(=O)(=O)c1cc(OC)ccc1OC | 13.2
CC(C)(C)NCc1cc(Cl)ccc1OCc1ccccc1F.Cl | -43.3
C=CCn1cc(C(=O)NCCCOC)c(=O)c2cc(S(=O)(=O)N(CC)CC)ccc21 | -30.5
CCN(CC(=O)NCc1ccc(Cl)cc1)C(=O)/C=C/c1cccs1 | -49.1
CCOc1ccc(OCc2cccc(C(=O)N3CCCC3)c2)cc1 | -11.6
COc1ccc(NC(=O)c2ccc(OC)cc2)cc1 | -30
COc1ccccc1C(=O)Nc1ccccc1N1CCOCC1 | -6.98
Cc1ccc2c(c1)C(=O)N(CCCCO)C2=O | 20.1
O=C(Nc1oc2ccccc2c(=O)c1-c1ccc(Br)cc1)c1ccco1 | -52.5
COCCNC(=O)c1cc2c(s1)-c1ccc(Cl)cc1SC2 | -5

SMILES | hERG current change (%, negative = inhibition) at 10uM [%]
COc1ccc(C(=O)Nc2c3c(nn2-c2cccc(Cl)c2)CS(=O)C3)cc1 (centres unmarked) | -25.6
CCN(CC)S(=O)(=O)c1cccc(NC(=O)COc2ccc(C#N)cc2OC)c1 | -72.4
Cc1cccn2c(=O)c3cc(C(=O)NC4CCCC4)sc3nc12 | -22.8
CN(Cc1ccccn1)C(=O)C1CCC(=O)N(CCc2ccc(Cl)cc2)C1 (centres unmarked) | -53.1
Cn1c(=O)c2c(nc(SCC(=O)NCc3ccc4c(c3)OCO4)n2Cc2ccc(F)cc2)n(C)c1=O | -63.1
CN(CC(=O)Nc1cccc(F)c1)C(=O)C1CC(=O)N(Cc2ccco2)C1 (centres unmarked) | -8
O=C(CN1C(=O)C2C3C=CC(C4CC34)C2C1=O)Oc1ccccc1 (centres unmarked) | 0.512
CCCC(=O)Nc1nc2c(c(=O)[nH]1)CCCC2 | 10.2
COc1ccccc1-c1cc2nc(C)c(CCC(=O)NCc3ccc(F)cc3)c(C)n2n1 | -49.7
O=[N+]([O-])c1ccc(N2CCN(c3ccccc3)CC2)nc1 | 4.96
O=C(Nc1ccc2nc3ccccc3nc2c1)c1ccc(Br)cc1 | 17.9
COCCNC(=O)CSc1nc2ccccc2c(=O)n1CCC(=O)N1CCN(c2ccccc2)CC1 | -35
CCCCCN(C(=O)NC(=O)NC(C)CC)S(C)(=O)=O (centres unmarked) | 9.23
O=C(Nc1ccccc1C(F)(F)F)N1CCN(c2ccc3nnc(-c4ccc(F)cc4)n3n2)CC1 | -65.9
CCOC(=O)C1CCN(C(=O)C2CCCN(S(=O)(=O)c3ccc(OC)c(Cl)c3)C2)CC1 (centres unmarked) | -67.2
COc1ccc(CN2CCN(C(=O)CCC(=O)Nc3nnc(CC(C)C)s3)CC2)cc1F | -17.9
CC1CCC(CN2CCN=C2Nc2ccccc2)CC1 (centres unmarked) | -14.7
COc1ccc(COC(=O)c2c(C)nn(-c3ccccc3)c2Cl)cc1 | 4.32
O=C(O)C/C(=C\c1ccc(Cl)cc1)c1nc2ccccc2o1 | 6.78
O=C1[C@@H]2CSCN2C(=O)CN1CCc1cccc(F)c1 | -20.9
Cc1cc(C(=O)CSc2nnc(-c3ccc(F)cc3)o2)c(C)n1CC1CCCO1 (centres unmarked) | -7.13
CC(C)(C)NC(=O)CSc1ncccc1-c1nc2ccccc2[nH]1 | -4.73
Cc1ccc2cccnc2c1NC(=S)NC(=O)c1ccccc1 | 17

SMILES | hERG current change (%, negative = inhibition) at 10uM [%]
O=C(NCc1ccco1)/C(=C/c1ccco1)NC(=O)c1ccccc1 | 4.34
COc1ccc(C(=O)C2CCCN(Cc3ccc(Sc4nncn4C)o3)C2)cc1F (centres unmarked) | -15.4
COc1cccc(C(=O)Nc2c(C)n[nH]c2C)c1 | -0.143
CCOc1ccc(-n2cnnn2)cc1S(=O)(=O)NCc1ccccc1 | -71
COC(=O)c1cc(-c2c(-c3ccc4c(c3)OCO4)noc2-c2ccsc2)cc([N+](=O)[O-])c1 | 10.7
Cc1ccc(N(C(=O)c2nsc(Cl)c2Cl)C(C(=O)NC2CCCC2)c2ccc(O)cc2)cc1C (centres unmarked) | 9.52
CCOC(=O)c1cc(C#N)c(N2CCNCC2)nc1C(F)(F)F | -12.3
CCn1c(=O)c(C(=O)NNC(=O)c2ccccc2Cl)c(O)c2ccccc21 | 7.09
Cc1cc(C(F)(F)F)nc(SCC(=O)NC2CCCCC2)n1 | -10
COC(=O)c1ccc(CN2C(=O)NC3(CCCCC3)C2=O)cc1 | 11.2
CCCCN(CC)C(=O)c1cc2cc3ccc(Cl)cc3nc2o1 | -9.93
CC(C)(C)c1nnc(NC(=O)NS(=O)(=O)c2ccccc2)s1 | 19.7
Cc1cc(C)nc(SCCn2c(N3CCCCC3)nc3c2c(=O)n(C)c(=O)n3C)n1 | -4.05
OC(CNC1Cc2ccccc2C1)COc1ccc(F)cc1 (centres unmarked) | -49.1
O=C(COC(=O)c1cccnc1Nc1cccc(C(F)(F)F)c1)NCCN1C(=O)CSC1=O | -58.7
CC(=O)Nc1ccc(Oc2ccc(NC(C)=O)c(NC(C)=O)c2)cc1 | 1.5
CCn1c(C2CCN(S(=O)(=O)c3ccc(OC)cc3)CC2)n[nH]c1=S | -18
CCN(Cc1ccccc1)C(=O)c1cccc(S(=O)(=O)N2CCN(c3ccc(F)cc3)CC2)c1 | -47.2
Cn1c(-c2cccc(Br)c2)cnc1NCc1cccnc1 | -59.6
Cc1ccc(NC(=O)c2ccccc2NS(=O)(=O)c2ccc(F)cc2)cc1S(=O)(=O)N1CCCCC1 | 3.17
O=C(NCCN1CCOCC1)/C(=C\c1ccccc1F)NC(=O)c1ccccc1 | -26.5
Cc1ccc[n+](CC(=O)Nc2ccc([N+](=O)[O-])cc2)c1.[Cl-] | 10.9
CCCCOc1cccc(C(=O)Nc2ccccc2N2CCCC2)c1 | 5.59

SMILES | hERG current change (%, negative = inhibition) at 10uM [%]
COc1ccc(C(=O)C[n+]2cn(C(F)F)c3ccccc32)c(F)c1.[Br-] | -4.45
Cc1ccc(SCc2ccc(C(=O)N3CCCCC3)cc2)cc1 | 1.58
Cl.O=C(CCN1CCN(c2ccccc2F)CC1)c1ccc(Br)cc1 | -84.5
COc1cccc(-c2sc3ccc(OC)cc3c2C#CCCO)c1 | -7.87
O=C(Nc1ccc(Cl)cc1)c1ccc(-n2cccn2)c([N+](=O)[O-])c1 | 4.78
CN(c1ccc(OCC(=O)NC2CCCC2)cc1)S(=O)(=O)c1cccs1 | -80.6
Clc1ccc2c(c1)C(c1ccccc1Cl)=NCc1nnc(Br)n1-2.c1ccccc1 | -6.61
CS(=O)(=O)N1CCCC(C(=O)NCc2ccc(F)cc2Cl)C1 (centres unmarked) | 2.22
COc1ccc(-c2ccc(NS(=O)(=O)c3cc([N+](=O)[O-])ccc3C)cc2)nn1 | -25.5
CCCCCOC(=O)Cc1c(O)c2ccccc2[nH]c1=O | 12.8
c1ccc(-n2nnnc2CN2CCOCC2)cc1 | 14.8
COc1ccccc1/C=C/CN1CCC(Oc2ccc(C(=O)N3CCCC3)cc2)CC1 | -24.3
Cn1c(-c2ccc(F)cc2)cnc1NCc1ccc(F)cc1 | -40.7
CCN(CC)CC(=O)c1c[nH]c2ccc(OC)cc12 | -22.9
CCCN(Cc1nnc(-c2ccccc2Cl)o1)C(=O)c1ccc(C)c(S(=O)(=O)N2CCOCC2)c1 | -55.8
C/C(=N/NC(=O)CNC(=O)c1cccs1)c1ccco1 | 11.7
CCOC(=O)c1cc(S(=O)(=O)N2CCc3ccccc32)cn1C | -0.504
CCc1ccc(-c2nc(CN3CCC(C(=O)NCc4ccco4)CC3)c(C)o2)cc1 | -66.3
CN(C)CCN(Cc1ccccc1)S(=O)(=O)c1ccc(-c2ccc(=O)[nH]n2)s1 | -67.4
N#C/C(=C\C=C\c1ccccc1)C(=O)NCc1ccco1 | -3.85
